This passage reports manual score results from PubChem BioAssay AID623911 (Vanderbilt High Throughput Screening Facility, 2012).

About 770 (37%) of roughly 2,100 compounds were called active. This is one part of the list. Unmarked numbers belong to inactive results.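 Rule for the calls: active = by-eye trace score of 1 for enhancers or -1 for inhibitors, so actives lie on both sides (some results past the limit were not filed as active); inactive = score 0, or 3 fluorescent, or 4 baseline rise.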

This experiment deals with G protein-activated inward rectifier potassium channel 2 (Homo sapiens) + G protein-activated inward rectifier potassium channel 1 (Homo sapiens) (UniProt P48051+P48549). The experiment is described as follows: GIRK1/2 thallium flux modulators, retest, confirmation, cell-based, HEK293 rmGlu8/hGIRK1/2, FluoZin-2 (AID 623911). Particulars: HEK293 rmGlu8/hGIRK1/2, thallium flux FluoZin-2; actives lie on both sides; glutamate co-added at its EC20 level.
Chain of G protein-activated inward rectifier potassium channel 2 (Homo sapiens) + G protein-activated inward rectifier potassium channel 1 (Homo sapiens) (P48051 whole entry, looked up): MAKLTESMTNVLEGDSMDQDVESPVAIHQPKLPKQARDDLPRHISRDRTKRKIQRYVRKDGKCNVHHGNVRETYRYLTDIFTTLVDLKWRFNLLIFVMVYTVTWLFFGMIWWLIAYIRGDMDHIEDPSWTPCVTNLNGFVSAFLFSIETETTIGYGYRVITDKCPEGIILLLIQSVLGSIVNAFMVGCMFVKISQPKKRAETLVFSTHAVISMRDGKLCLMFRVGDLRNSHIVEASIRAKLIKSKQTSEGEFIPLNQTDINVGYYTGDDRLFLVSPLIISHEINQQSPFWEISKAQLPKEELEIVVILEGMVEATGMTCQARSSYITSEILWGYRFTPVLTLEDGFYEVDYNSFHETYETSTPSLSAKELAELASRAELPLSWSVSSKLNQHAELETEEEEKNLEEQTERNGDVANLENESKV
Chain of G protein-activated inward rectifier potassium channel 2 (Homo sapiens) + G protein-activated inward rectifier potassium channel 1 (Homo sapiens) (P48549 whole entry, looked up): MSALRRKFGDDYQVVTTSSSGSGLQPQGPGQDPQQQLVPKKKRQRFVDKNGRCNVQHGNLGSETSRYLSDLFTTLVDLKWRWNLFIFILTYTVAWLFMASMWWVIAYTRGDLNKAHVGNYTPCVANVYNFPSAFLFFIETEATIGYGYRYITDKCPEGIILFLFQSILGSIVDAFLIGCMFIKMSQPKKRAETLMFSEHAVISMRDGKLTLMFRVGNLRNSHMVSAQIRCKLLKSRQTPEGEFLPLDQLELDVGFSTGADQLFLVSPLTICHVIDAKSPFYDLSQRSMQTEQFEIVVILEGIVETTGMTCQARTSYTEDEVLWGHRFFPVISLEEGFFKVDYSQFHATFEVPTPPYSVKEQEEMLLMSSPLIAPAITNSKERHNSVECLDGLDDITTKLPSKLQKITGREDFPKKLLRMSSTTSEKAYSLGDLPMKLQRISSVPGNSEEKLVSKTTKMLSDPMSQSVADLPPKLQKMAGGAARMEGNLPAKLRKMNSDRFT
As to `CSc1ccc(S(=O)(=O)NCc2ccccc2Cl)cc1`, the manual score was 0. For `CN1CCN(CC(=O)N2c3ccccc3C(C)(c3ccccc3)CC2(C)C)CC1` (centres undefined), the manual score is -1 (active). Regarding `CCCCOc1ccccc1C1C(C(=O)OC)=C(C)N(C)C(C)=C1C(=O)OC`, the manual score was -1 (active). In the case of `CN(C)CCNC(=O)c1cc2c(s1)-c1ccccc1OC2`, the manual score is 0. In the case of `CC1CCCCC1n1c(=S)[nH]c2ccccc2c1=O` (centres undefined), the manual score is 1 (active). For `COC(=O)C(C)N(C(=O)c1cccc2ccccc12)c1c(C)cccc1C` (centres undefined), the manual score was -1 (active). `O=C(Nc1ccccc1C(=O)N/N=C/c1ccco1)c1ccccc1`: the manual score is 0.5.

As for `CCN1CCCC1CNC(=O)CSCc1nc(-c2ccccc2C)oc1C` (centres undefined), the manual score was -1 (active).

As to `CN1CCN(c2ccccc2NS(=O)(=O)c2ccc3c(c2)CCN3C(=O)C2CCC2)CC1`, the manual score was -1 (active).

Consider `COc1cc(NC(=O)Cn2nnc(-c3ccccc3N)n2)cc(OC)c1`, for which the manual score is 1 (active). On to `O=[n+]1c2c(n([O-])c3cc(F)c(N4CCCC4)cc31)CCC2`, for which the manual score is 3. As for `CC1(C)NC(=O)N(CC(O)COc2ccc(-c3ccc(C#N)cc3)cc2)C1=O` (centres undefined), the figure is 0; as for `Cc1ccc(C(=O)NNC(=S)NC(=O)c2ccc(Cl)cc2Cl)cc1`, 0.5; as for `Cc1cc(C)c2oc(-c3ccc(C)c(NC(=S)NC(=O)c4cccs4)c3)nc2c1`, 0.

With `CCC(C)(C)n1nnnc1C(c1ccccn1)N1CCCCC1` (centres undefined), the manual score was 0. As for `Cc1ccccc1NC(=S)NNC(=O)c1csc2c1CCC(C)C2` (centres undefined), the figure is 1 (active); as for `O=C(OCCN1C(=O)c2cccc3c(N4CCOCC4)ccc(c23)C1=O)c1cccc(Cl)c1`, 3. For the compound `COC(=O)c1ccc(NC(=S)NC(=O)c2cc(-c3ccccc3)nc3ccccc23)cc1`, the manual score is 0. As for `CCc1cccc(NC(=O)NC2CCCCC2)c1`, the manual score is 0.5. As for `O=C(CC(=O)Nc1ccccn1)Nc1ccccn1`, the manual score was 0. In the case of `O=C(Nc1nnc(-c2cccs2)o1)c1cccc(Oc2ccccc2)c1`, the manual score is 1 (active).

With `CCCn1nnc(NC(=O)COc2ccc(C3CCCCC3)cc2)n1`, the manual score was 0.

Consider `N#C/C(=C\c1ccc(N2CCOCC2)o1)c1nc2ccccc2[nH]1`, for which the manual score was 3. With `CCC1CCCN1Cn1cnc2c([nH]c3ccc(OC)cc32)c1=O` (centres undefined), the manual score was 0. Take `CCOC(=O)C1=C(NC(=S)NC(=O)c2ccccc2)c2ccccc2CC1C(C)C` (centres undefined): the manual score is 0. On to `CCOc1cc(/C=N/NC(=O)CNc2cccc(C)c2)ccc1OC(=O)c1ccccc1`, for which the manual score was 0. Consider `CN(C)Cc1c(O)ccc2occ(C(O)c3ccccc3)c12` (centres undefined), for which the manual score was -1 (active). For `Cc1nc(SC2CCOC2=O)c2c(C)c(C)sc2n1` (centres undefined), the manual score was 1 (active).

Consider `COc1cccc2c1OC[C@@H](CO)[C@H]2N(C)C(=O)Nc1ccccc1`, for which the manual score was 0.
